Assay outcomes as filed in PubChem.
Most compounds without a hit are left out; they make up all but 21% or so of the library.
CYP2C9 inhib – blockers of cytochrome P450 2C9 activity – biochemical, luminescence, ADME assay, primary screen; 96,000 tested, 20% active; inhibition, % at 5 µM; AID 777, 2007; P11712; CYP2C9 Supersomes, luciferin-H conversion;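 active means blocking of liver enzyme CYP2C9 beyond about 50% at 5 µM, limit read from the data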
Target sequence (P11712 whole entry, looked up): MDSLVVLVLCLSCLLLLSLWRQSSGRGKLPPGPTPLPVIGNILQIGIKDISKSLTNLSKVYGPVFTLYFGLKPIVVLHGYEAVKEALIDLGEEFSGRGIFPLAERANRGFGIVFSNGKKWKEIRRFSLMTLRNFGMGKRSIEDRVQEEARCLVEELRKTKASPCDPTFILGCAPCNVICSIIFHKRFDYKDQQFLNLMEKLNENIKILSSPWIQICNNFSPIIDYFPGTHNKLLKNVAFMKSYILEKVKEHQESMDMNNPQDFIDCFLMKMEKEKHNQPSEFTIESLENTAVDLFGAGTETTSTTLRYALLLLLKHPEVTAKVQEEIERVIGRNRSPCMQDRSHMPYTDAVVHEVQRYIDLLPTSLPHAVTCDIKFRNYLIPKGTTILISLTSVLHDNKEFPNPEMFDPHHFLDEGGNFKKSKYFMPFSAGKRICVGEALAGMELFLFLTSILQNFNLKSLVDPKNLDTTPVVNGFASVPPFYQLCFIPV
MRP reversal – reversal of MRP1-mediated doxorubicin resistance, primary screen, H69AR cells, doxorubicin co-treatment; H69AR cells + 2 uM doxorubicin, CellTiter-Glo, 72 h; AID 602, 2007; 85,000 tested, 0.04% active; differential viability (reversal), % at 10 µM;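 active means viability drop by adding the cancer drug above about 55%, with treated viability meeting a 40% cutoff, limit read from the data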;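 further: larger differential means the compound sensitizes cells more to doxorubicin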
MRP1 act – H69AR viability gain despite doxorubicin, primary screen, MRP-1 activator project, H69AR cells, CellTiter-Glo. viability rescue. viability increase, % at 10 µM. 140,000 tested, 0.61% active. AID 799, 2007;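 active means viability gain under doxorubicin at or above a set limit, the compound median plus 3 SD, cut at about 4.7% in these data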;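 further: MRP-1 overexpressing cells given doxorubicin 25 µM after compound pretreatment; 18-22 h compound pretreatment then 72 h with doxorubicin before readout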
CYP2C19 inh – blockers of cytochrome P450 2C19 activity – biochemical, luminescence, ADME assay, primary screen. P33261. CYP2C19 Supersomes, luciferin-H EGE luminescence, 30 min. inhibition, % at 5 µM. 96,000 tested, 21% active;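 active means CYP2C19 inhibition above a set limit at 5 µM in the primary screen, cut at about 50% in these data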
CYP2C19 act – human CYP2C19 activators, primary screen, biochemical, luminescence; 96,000 tested, under 10 active; recombinant CYP2C19, luciferin-H EGE luminescence; stronger effect = higher value; 0 = fully inhibited enzyme, 1 = untreated enzyme; activation factor at 5 µM;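 active means activation factor of at least 2 at 5 µM in the primary screen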
CYP2C9 activ – human CYP2C9 activators, primary screen, biochemical, luminescence; recombinant CYP2C9, luciferin-H conversion; stronger effect = higher value; factor 1 = untreated enzyme, 0 = blocked; activation factor at 5 µM; 96,000 tested, 1.4% active; AID 1024, 2008;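 active means activation factor of 2 or more for CYP2C9 at a 5 µM dose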
Numbers stand for hits; – = inactive; · = no result given.

SMILES	CYP2C9 inhib	MRP reversal	MRP1 act	CYP2C19 inh	CYP2C19 act	CYP2C9 activ
O=C(CSc1ncnc2ccccc12)N1CCN(c2ccccc2)CC1	·	–	·	·	·	·
COC(=O)c1ccccc1NC(=O)Cn1cnc2cc(C)c(C)cc21	–	–	–	–	–	–
O=C(Nc1cccc2ccccc12)c1ccccc1NS(=O)(=O)c1cccc2cccnc12	·	·	–	·	·	·
COc1cc(OC)cc(C(=O)NNC(=O)NC2CCCCC2)c1	·	·	–	·	·	·
COc1ccccc1CNC(=O)c1nn(-c2ccc(C)cc2)c(=O)c2c1c1ccccc1n2C	65	–	–	–	–	–
Cc1nn(Cc2ccc(C(=O)Nc3ccc(Br)c4cccnc34)o2)c(C)c1Br	·	–	·	·	·	·
C=CCn1c(C)cc(C(=O)CSc2ccc(NC(C)=O)cc2)c1C	–	–	–	91	–	–
COc1ccc(NC(=S)NC(NC(=O)c2ccccc2Cl)C(Cl)(Cl)Cl)c([N+](=O)[O-])c1 (stereo not given)	74.0	–	–	–	–	–
Cn1c(=O)c2c(nc(CN3CCC(C(N)=O)CC3)n2CCCc2ccccc2)n(C)c1=O	71	–	–	59	–	–
CCCOc1ccc(Cn2cnc3ccccc32)cc1	86.6	–	–	64.7	–	–
CCC1(O)c2ccccc2-c2ncccc21 (stereo not given)	–	–	–	–	–	–
CCOc1ccc2[nH]c(=O)c(CN(CCO)C(=O)c3ccc(F)cc3)cc2c1	–	·	–	–	–	–
CC(=O)OC(C(=O)NC1CCCCC1)c1ccc(C#N)cc1 (stereo not given)	–	–	–	–	–	–
CC1(C)Cc2nc3nc(SCC(=O)NCCc4ccccc4)n(-c4ccccc4)c(=O)c3cc2CO1	–	–	–	–	–	–
Cc1ccc(Cc2nc(-c3ccccn3)no2)cc1	–	–	–	–	–	–
COc1ccccc1CN(Cc1nc2ccccc2c(=O)[nH]1)C(=O)Nc1ccccc1	–	–	–	–	–	–
O=C1CC(c2ccc(S(=O)(=O)Nc3cc(C(F)(F)F)cc(C(F)(F)F)c3)cc2)CN1 (stereo not given)	78.6	–	–	–	–	–
COc1ccc(S(=O)(=O)Nc2cc(C)ccc2OC)cc1C	80.4	–	–	100.1	–	–
CCOC(=O)N1CCN(S(=O)(=O)c2c(C)cc(C)cc2C)CC1	50	–	–	–	–	–
COc1ccccc1-c1nnc(NC(=O)c2ccccc2F)o1	63.7	–	–	–	–	–
COc1ccc(OCCC(=O)NCc2ccccc2)cc1	–	–	–	50.7	–	–
O=C(NCc1ccncc1)c1cnccn1	–	–	–	–	–	–
C=C(C)COc1ccc(-c2nc(N)ncc2Oc2ccccc2OCC)c(O)c1	92	–	–	80	–	–
CSc1nc(N)nc(SCC(=O)c2ccc(C)cc2)c1C#N	54	–	–	–	–	–
COc1ccc(NS(=O)(=O)c2ccc3c(c2)CCC(=O)N3)c(OC)c1	–	–	–	–	–	–
SMILES	CYP2C9 inhib	MRP reversal	MRP1 act	CYP2C19 inh	CYP2C19 act	CYP2C9 activ
COc1ccc(N(C(=O)Cn2nnc3ccccc32)C(C(=O)NCc2ccco2)c2cccnc2)cc1 (stereo not given)	–	–	–	78	–	–
COc1ccc(S(=O)(=O)N2CCCC(C(=O)NCCC3=CCCCC3)C2)cc1 (stereo not given)	–	–	–	–	–	–
C=C(C)COc1ccc2c(CC)cc(=O)oc2c1C	·	·	–	·	·	·
CCC(=O)N1CCc2cc(S(=O)(=O)NC(C(=O)NC3CCCc4ccccc43)C(C)C)ccc21 (stereo not given)	·	·	–	·	·	·
CCCc1cc(=O)[nH]c(SCc2ccc(Cl)cc2)n1	71.5	–	–	86.5	–	–
O=C1c2ccccc2C(=O)N1CCCCN(C(=O)c1cccc([N+](=O)[O-])c1)c1ccc(Cl)cc1	60.6	·	–	69.2	–	–
Cc1cc([N+](=O)[O-])nn1CCCC(=O)NC(C)c1ccccc1 (stereo not given)	·	·	–	·	·	·
O=C(CN1CCN(Cc2ccccc2Cl)C1=O)N1CCCCCC1	–	–	–	59	–	–
Cc1ccc(-c2noc(CCC(=O)NCCCN3CCN(c4ccc(F)cc4)CC3)n2)cc1	70	–	–	57	–	–
Cc1ccc(S(=O)(=O)N2CCOC2CNC(=O)C(=O)NCc2cccnc2)cc1 (stereo not given)	·	·	–	·	·	·
Cc1oc(CC(C)C)c(CN)c1C(=O)O	–	·	–	–	–	–
COc1ccc(Br)cc1S(=O)(=O)N(CC(=O)N1CCOCC1)c1ccccc1	67.8	·	–	56.1	–	–
COc1cc(C(=O)N(Cc2cc3cc(C)ccc3[nH]c2=O)CC2CCCO2)cc(OC)c1OC (stereo not given)	63	–	–	–	–	–
CCOC(=O)C(NC(=O)c1ccc(OC)cc1)(N1CCOCC1)C(F)(F)F (stereo not given)	63	–	–	–	–	–
Cc1ccc(C2CC(c3ccccc3)=NN2C(=O)CSc2nnc(-c3ccncc3)n2C)o1 (stereo not given)	·	·	–	·	·	·
O=C(CCCc1c[nH]c2ccccc12)N1CCN(S(=O)(=O)c2cccs2)CC1	–	–	–	–	–	–
CCOc1ccccc1NC(=O)CSc1nnc(-c2ccccn2)n1Cc1ccco1	79	–	–	72	–	–
Nc1nc(Cl)cc(Sc2ccc3ccccc3c2)n1	–	·	–	–	–	–
CC(=O)N1CCC(N(CCN2CCOCC2)C(=S)Nc2cc(C)ccc2C)CC1	·	·	–	·	·	·
COc1ccccc1OCC(=O)Nc1cccc(N(C)S(C)(=O)=O)c1	–	–	–	82.9	–	–
CN(C)CCNC(=O)/C(=C/c1ccc(-c2cccc(Cl)c2)o1)NC(=O)c1ccccc1	·	·	–	·	·	·
COCCOC(=O)c1c(C)oc2ccc(OCc3cc(C(=O)OC)oc3C)cc12	55.6	–	–	–	–	–
CCOc1ccc(-c2cc(C(=O)O)c3ccccc3n2)cc1	57	–	–	–	–	–
Cc1ccc(N=c2oc3cc(O)ccc3cc2C(N)=O)cc1	66	–	–	–	–	–
CCn1c2ccccc2c2cc(NC(=O)COc3ccc(OC)cc3)ccc21	–	·	–	64.6	–	–
SMILES	CYP2C9 inhib	MRP reversal	MRP1 act	CYP2C19 inh	CYP2C19 act	CYP2C9 activ
O=C1CCSc2ccc(Cl)cc2N1Cc1ccccc1	–	·	–	66	–	–
COc1ccc(NC(=O)CSc2nnc(Cc3cccn3C)n2CCc2ccccc2)c(OC)c1	–	–	–	75	–	–
c1ccc(C(Cc2nc(-c3cccnc3)no2)c2ccccc2)cc1	53	–	–	97	–	–
Cc1ccccc1-n1cnc2cc(NCc3cccs3)ccc21	–	–	–	54	–	–
CCOC(=O)c1c(-c2ccc(OC)cc2)csc1NC(=O)CSc1ccccc1	–	·	–	–	–	–
O=C(NC1CCCCC1)c1cc([N+](=O)[O-])[nH]n1	·	·	–	·	·	·
Cc1ccc2[nH]c(O)c(N=NC(=O)CCc3ccccc3)c2c1Br	·	·	–	·	·	·
O=C(Cn1ncc2c3ccccc3n(Cc3ccccc3)c2c1=O)N1CCN(c2ncccn2)CC1	77	–	–	98	–	–
